Data as given in the supplement of paper PMC12350171.
Where a name gives a salt, the structure may show the parent alone.

What was measured:
Conditions in all cases: 20 µM
[1] = system: Salmonella enterica typhimurium; assay: growth AUC normalised to DMSO control (fraction of control); higher = less growth inhibition, active = hit call of the paper
Outline: (§1)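 Hemin and NAD were added to the medium for Haemophilus parainfluenzae. All pathogens, after two anaerobic passages, were inoculated at a starting OD578 of 0.01 into pre-reduced mGAM plates with 20 μM compound and 1% DMSO under breathable seals, and OD578 was read hourly for 24 h in three biological replicates. AUC of each growth curve was obtained with the trapezoidal rule up to the exponential-to-stationary transition and normalised to DMSO controls from the same plate.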

Shigella flexneri = assay: as above
Outline: as §1

Vibrio cholerae = assay: as above
Outline: as §1

[2] = system: Yersinia pseudotuberculosis; assay: as above
Outline: as §1

P. vulgatus RND KO = assay: growth AUC normalised to DMSO control (median) (fraction of control); higher = less growth inhibition, active = hit call of the paper
Outline: (§2)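 Strains were passaged twice overnight without oxygen, then grown in mGAM in 96-well plates with each approved-drug library compound at 20 μM and 1% DMSO, starting at OD578 0.01. OD578 was read hourly for 24 h inside an anaerobic incubator. Curves were truncated at entry into stationary phase, and the trapezoidal-rule area under the curve was normalised to same-plate vehicle wells. The value is the median across three biological replicates.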

P. vulgatus WT = assay: as above
Outline: as §2

[3] = system: S. enterica typhimurium WT; assay: as above
Outline: as §2

[4] = system: S. enterica typhimurium tolC KO; assay: as above
Outline: as §2

Measured: growth AUC normalised to DMSO control
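Throughout, for growth AUC normalised to DMSO control (median): active when median AUC fell below 0.1.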

CC(=O)NCCCS(=O)(=O)O [Acamprosate calcium]
inactive: [1] 1 | Shigella flexneri 1.02 | Vibrio cholerae 1 | [2] 0.99 | P. vulgatus RND KO 1.02 | P. vulgatus WT 1.03 | [3] 1 | [4] 0.996

CCN(CC)CCNC(=O)c1cc(Cl)c(N)cc1OC [Metoclopramide monohydrochloride]
inactive: [1] 0.994 | Shigella flexneri 0.978 | Vibrio cholerae 0.989 | [2] 0.993 | P. vulgatus RND KO 0.977 | P. vulgatus WT 0.971 | [3] 1 | [4] 1

CC(=O)N(CC(O)CN(C(C)=O)c1c(I)c(C(=O)NCC(O)CO)c(I)c(C(=O)NCC(O)CO)c1I)c1c(I)c(C(=O)NCC(O)CO)c(I)c(C(=O)NCC(O)CO)c1I (stereo not drawn) [Iodixanol]
inactive: [1] 0.977 | Shigella flexneri 0.943 | Vibrio cholerae 0.99 | [2] 0.977 | P. vulgatus RND KO 1 | P. vulgatus WT 0.98 | [3] 0.996 | [4] 1

CCCSc1ccc2[nH]c(NC(=O)OC)nc2c1 [Albendazole]
inactive: [1] 1 | Shigella flexneri 1.03 | Vibrio cholerae 0.99 | [2] 0.993 | P. vulgatus RND KO 1.03 | P. vulgatus WT 1.07 | [3] 0.999 | [4] 1

CC1c2cccc(O)c2C(O)=C2C(=O)C3(O)C(O)=C(C(N)=O)C(=O)C(N(C)C)C3C(O)C21 (stereo not drawn) [Doxycycline hydrochloride]
active: [1] 0.00452 | Shigella flexneri 0.00494 | Vibrio cholerae 0.018 | [2] 0.0395 | P. vulgatus RND KO 0.012 | P. vulgatus WT 0.00631 | [3] 0.00375 | [4] 0.00276

C[N+]1(CCCCC[N+]2(C)CCCC2)CCCC1 [Pentolinium bitartrate]
inactive: [1] 0.991 | Shigella flexneri 1 | Vibrio cholerae 0.874 | [2] 0.994 | P. vulgatus RND KO 1 | P. vulgatus WT 0.978 | [3] 0.989 | [4] 0.996

COC(=O)C1=C(C)NC(C)=C(C(=O)OCC(C)C)C1c1ccccc1[N+](=O)[O-] (stereo not drawn) [Nisoldipine]
inactive: [1] 1.01 | Shigella flexneri 1 | Vibrio cholerae 1.01 | [2] 0.991 | P. vulgatus RND KO 0.945 | P. vulgatus WT 0.981 | [3] 1.01 | [4] 0.95

COC(=O)[C@@H]1[C@H]2C[C@H]3c4[nH]c5ccccc5c4CCN3C[C@@H]2CC[C@@H]1O [Yohimbine hydrochloride]
inactive: [1] 0.984 | Shigella flexneri 0.958 | Vibrio cholerae 0.969 | [2] 1 | P. vulgatus RND KO 0.984 | P. vulgatus WT 1.01 | [3] 1 | [4] 1

CC(C)CC(=O)N[C@H](C(=O)N[C@H](C(=O)N[C@@H](CC(C)C)[C@@H](O)CC(=O)N[C@@H](C)C(=O)N[C@@H](CC(C)C)[C@@H](O)CC(=O)O)C(C)C)C(C)C [Pepstatin A]
inactive: [1] 1.01 | Shigella flexneri 1.03 | Vibrio cholerae 1.04 | [2] 1 | P. vulgatus RND KO 1.02 | P. vulgatus WT 1.05 | [3] 1.01 | [4] 0.988

Cc1ccc(Cl)c(Nc2ccccc2C(=O)O)c1Cl [Meclofenamic acid sodium salt monohydrate]
inactive: [1] 1 | Shigella flexneri 0.954 | Vibrio cholerae 0.891 | [2] 0.981 | P. vulgatus RND KO 0.859 | P. vulgatus WT 0.903 | [3] 1.01 | [4] 1.01

CC(=O)N(CC(C)C(=O)O)c1c(I)cc(I)c(N)c1I (stereo not drawn) [Iocetamic acid]
inactive: [1] 0.985 | Shigella flexneri 0.948 | Vibrio cholerae 0.939 | [2] 0.99 | P. vulgatus RND KO 0.984 | P. vulgatus WT 0.974 | [3] 0.989 | [4] 0.988

CC(=O)Oc1cc(C(C)C)c(OCCN(C)C)cc1C [Moxisylyte hydrochoride]
inactive: [1] 0.992 | Shigella flexneri 0.992 | Vibrio cholerae 0.991 | [2] 0.99 | P. vulgatus RND KO 0.999 | P. vulgatus WT 1 | [3] 1.01 | [4] 1

CNC[C@H](O)[C@@H](O)[C@H](O)[C@H](O)CO [Meglumine]
inactive: [1] 1.02 | Shigella flexneri 1 | Vibrio cholerae 1.04 | [2] 0.984 | P. vulgatus RND KO 1.01 | P. vulgatus WT 1.04 | [3] 1.01 | [4] 1

NCCc1cc[nH]n1 [Betazole hydrochloride]
inactive: [1] 0.986 | Shigella flexneri 0.97 | Vibrio cholerae 0.979 | [2] 0.968 | P. vulgatus RND KO 0.999 | P. vulgatus WT 1.02 | [3] 1 | [4] 0.999

O=C(OCCOCCO)c1ccccc1Nc1cccc(C(F)(F)F)c1 [Etofenamate]
inactive: [1] 1.01 | Shigella flexneri 0.979 | Vibrio cholerae 0.977 | [2] 0.991 | P. vulgatus RND KO 0.832 | P. vulgatus WT 0.909 | [3] 1 | [4] 0.858

CC(C)(C(=O)c1cccnc1)c1cccnc1 [Metyrapone]
inactive: [1] 0.996 | Shigella flexneri 0.992 | Vibrio cholerae 0.965 | [2] 0.989 | P. vulgatus RND KO 0.996 | P. vulgatus WT 0.981 | [3] 1 | [4] 0.996
